FLuc modulator: qHTS profiling assay for firefly luciferase inhibitor/activator using purifed enzyme and Km concentrations of substrates (counterscreen for miR-21 project). hit rate 6.9% among 360,000. purified FLuc, Km substrates, luminescence inhibition. Potency, µM (top dose mostly 57.5 µM), without a hit: at the top dose activity change, negative = inhibition, hits mostly inhibitors. AID 588342, 2011;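 also: plate controls were vehicle for no effect and reference inhibitor for full effect; nearly all actives have a fitted effect of over 55% in size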
Target sequence (P08659 whole entry, looked up): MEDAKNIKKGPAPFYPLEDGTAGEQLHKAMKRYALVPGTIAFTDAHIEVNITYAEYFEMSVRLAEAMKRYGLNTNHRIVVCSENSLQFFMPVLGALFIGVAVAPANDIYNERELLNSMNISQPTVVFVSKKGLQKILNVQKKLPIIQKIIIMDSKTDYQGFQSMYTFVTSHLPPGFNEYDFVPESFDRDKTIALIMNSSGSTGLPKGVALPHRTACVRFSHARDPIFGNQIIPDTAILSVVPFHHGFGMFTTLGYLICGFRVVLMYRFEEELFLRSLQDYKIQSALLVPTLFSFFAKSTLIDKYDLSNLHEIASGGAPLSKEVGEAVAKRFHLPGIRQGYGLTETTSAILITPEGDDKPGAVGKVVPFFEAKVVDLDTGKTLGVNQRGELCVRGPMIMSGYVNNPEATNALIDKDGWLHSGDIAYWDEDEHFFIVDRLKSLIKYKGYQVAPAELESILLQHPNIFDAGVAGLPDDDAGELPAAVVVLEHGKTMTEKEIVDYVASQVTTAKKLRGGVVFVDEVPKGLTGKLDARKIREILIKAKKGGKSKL
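Purified P. pyralis luciferase, 10 nM final, with Km-level 10 uM D-luciferin and 10 uM ATP in 50 mM Tris acetate pH 7.5, 10 mM Mg acetate, 0.01% Tween-20, 0.05% BSA; 6-point qHTS titration about 60 µM downward; luminescence read.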
Rab9 promoter act: qHTS Assay for Rab9 Promoter Activators; Huh7 Rab9 promoter-luciferase reporter, luminescence, 24 h; Potency, µM (titrated, usually from 9.22 µM), inactives show at the highest dose activation, negative = inhibition, usual class: activators; hit rate 2.8% among 320,000; AID 485297, 2010; also: % of control where 0% means no effect; nearly all actives have a fitted effect of over 60% in size
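Cell-based reporter: Huh7 stable for Rab9 promoter-driven luciferase, plated in reduced-serum medium with 10% FBS at 1500 cells/well, compound-treated 24 h at 37 °C, luminescence read after 10 min reagent.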
ELG1 genotox: qHTS screen for small molecules that induce genotoxicity in human embryonic kidney (HEK293T) cells expressing luciferase-tagged ELG1; HEK293T ELG1-luciferase reporter, luminescence, 16 h; hit rate 1.3% among 330,000; AID 504466, 2011; Potency, µM (highest dose often 46 µM), for inactives: top-dose activity change, positive = activation, actives largely listed as activators; also: % of control where 0% means no effect; nearly all actives have a fitted effect of over 60% in size
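Luminescence read-out: rising ELG1-luciferase signal, reflecting elevated ELG1 protein under genetic stress, flags genotoxic compounds. Cells were treated for 16 hr at 37 °C before ONE-Glo detection.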
ELG1 DNA repair: qHTS screen for small molecules that inhibit ELG1-dependent DNA repair in human embryonic kidney (HEK293T) cells expressing luciferase-tagged ELG1; AID 504467, 2011; hit rate 2.3% among 330,000; Potency, µM (top dose mostly 46.1 µM), for inactives: at the top dose activity change, negative = inhibition, usual class: inhibitors; HEK293T ELG1-luciferase reporter, luminescence, 16 h; DNA damage induced by 5-fluorouridine; also: % is scaled to controls: 0 for no effect and ±100 for the full control effect; nearly all actives have a fitted effect of over 55% in size
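5-Fluorouridine DNA damage + compound/DMSO, 2,000 cells/well, 16 h, 37 °C/5% CO2. ONE-Glo, 30 min RT, luminescence. Readout = decrease in reporter signal.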
SMN2 splice up: qHTS Assay for Enhancers of SMN2 Splice Variant Expression. Potency, µM (titrated, usually from 46.1 µM), inactives show at the top dose activity change, positive = activation, hits mostly activators. hit rate 2.8% among 210,000. HEK293 SMN2-luciferase splicing reporter, luminescence, 30-36 h; also: % of control where 0% means no effect; nearly all actives have a fitted effect of over 55% in size
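HEK293 cells carry an SMN2 minigene-luciferase reporter in which exon 7 inclusion puts luciferase in frame. Cells were seeded at 2000 cells/well, attached for 10-12 hours, then exposed to compounds for 30-36 hours at 37C before ONE-Glo luminescence.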
NPC1 prom act: qHTS Assay for NPC1 Promoter Activators. Potency, µM (highest dose often 9.22 µM), inactives show top-dose activation, hits mostly activators. hit rate 2.4% among 320,000. Huh7 NPC1 promoter luciferase reporter, 24 h; also: % of control where 0% means no effect; nearly all actives have a fitted effect of over 60% in size
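Compounds in DMSO were transferred onto Huh7 NPC1-luciferase reporter cells pre-incubated 2 h; after 24 h at 37 °C, Amplite reagent was dispensed and luminescence recorded 10 min later.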
* = called active by the depositor; ? = inconclusive; · = no result given. In the library only some 9.3% were active in any assay of this set; here they are far more common. Calls follow the shape of the dose curve; as a rule, active = well fitted curve in the direction sought with a large enough effect; inconclusive = small, poorly fitted or top-dose-only effect, or another doubt; inactive = no such curve, though single readings can be large; an effect the other way counts as inactive or inconclusive. Potency is read from the fitted curve at half-maximal effect.

SMILES	FLuc modulator	Rab9 promoter act	ELG1 genotox	ELG1 DNA repair	SMN2 splice up	NPC1 prom act
Cc1sc2ncnc(N3CCC(C(=O)N(C)CC(=O)Nc4ccccc4Cl)CC3)c2c1C	0%	-1%	-21%	7.3µM*	·	0%
O=C(c1cn(-c2ccccc2)nc1-c1cccs1)N1CCN(c2ccc(F)cc2)CC1	13µM*	-3%	-8%	?	·	2%
O=C(NC12CC3CC(CC(C3)C1)C2)c1ccc(-c2ccc(Br)cc2)o1	4.8µM*	?	?	?	16µM*	?
Cc1ccc2c(c1)nnn2C1CCN(CC(=O)NCCc2nc3ccccc3[nH]2)CC1	-1%	10%	0%	-3%	·	-1%
Cc1ccc(-n2ncc3c(NNC(=O)c4ccccc4C)ncnc32)cc1	-12%	·	·	·	·	·
Cc1occc1-c1nnc(SC(C)C(=O)Nc2ccccc2F)o1 (stereo unspecified)	2%	2.8µM*	?	?	·	?
CCOC(=O)c1ccc(NC(=S)NCc2ccc(S(N)(=O)=O)cc2)cc1	1%	3%	0%	19%	·	-4%
CCC(=O)C1CCCN(C(=O)c2ccc3nc(-c4cccc(OC)c4)oc3c2)C1 (stereo unspecified)	8.5µM*	1.6µM*	?	?	·	1.4µM*
Cc1cc(C(=O)COC(=O)c2n[nH]c3ccccc23)c(C)n1CC1CCCO1 (stereo unspecified)	?	0.32µM*	?	?	-34%	0.35µM*
CC(C)(C)N(Cc1ccccc1)C(=O)c1ccc2c(c1)OCCO2	-1%	-5%	-2%	-8%	-8%	2%
COCCn1c(N2CCN(c3ccc(OC)cc3)CC2)nc2c1c(=O)n(C)c(=O)n2C	-3%	9%	-3%	18µM*	6%	6%
COC(C(=O)Nc1ccc(F)cc1)c1ccccc1 (stereo unspecified)	-1%	-3%	1%	12%	-15%	-3%
COc1cccc(/C(O)=C2/C(=O)C(=O)N(c3cc(C)on3)C2c2cccs2)c1 (stereo unspecified)	-1%	0%	-9%	6%	-7%	1%
O=C(NC(=S)Nc1ccc2c(c1)OCCO2)c1ccccc1F	5.4µM*	1.3µM*	?	?	?	2.5µM*
CCOC(=O)COc1ccc2c(=O)c(-c3ccccc3)coc2c1	17µM*	-5%	2%	4%	·	-1%
COc1ccc(/C=C/C(=O)NC(=S)NNC(=O)c2cnccn2)cc1	17µM*	-24%	?	?	·	-15%
Cc1cccc(NC(=S)NNC(=O)c2ccccc2Br)c1	?	3.2µM*	9%	?	13µM*	22%
COCCNC(=O)COCc1cc(-c2ccc3c(c2)OCO3)on1	?	-1%	5%	12%	·	-4%
COc1ccc(S(=O)(=O)N2CCCCC2)cc1NC(=O)Cn1cnc2ccccc2c1=O	-2%	1%	-1%	3%	·	0%
COc1ccc(NC(=O)N2CCOCC2)cc1	-1%	7%	1%	4%	·	2%
Cc1cccc(C(=O)NNC2=CC(=O)CC(C)(C)C2)c1O	11µM*	?	?	?	·	25%
C=CC[C@@H](CC(=O)N[C@@H](CO)Cc1ccccc1)C(=O)N[C@H](COC(=O)[C@@H](CC=C)Cc1ccc(F)cc1)Cc1c[nH]c2ccccc12	·	·	-5%	?	·	·
Cc1ccsc1/C=N/NC(=O)c1nnn(-c2nonc2N)c1C	?	25%	9%	3%	·	1%
CCOc1ccccc1N(CC)C(=O)c1nn(C)c2c1CSc1ccccc1-2	0%	2%	-5%	9.2µM*	·	-4%
C=CCNc1nc2c(c(=O)n(C)c(=O)n2C)n1Cc1ccc(F)cc1	0%	-28%	21µM*	?	-86%	-11%
SMILES	FLuc modulator	Rab9 promoter act	ELG1 genotox	ELG1 DNA repair	SMN2 splice up	NPC1 prom act
CCOc1ccc(NC(=O)Cn2sc3nc(C)cc(C)c3c2=O)cc1	?	-2%	-1%	1%	·	-2%
COc1ccc(NC(=O)c2ccc(Cc3ccc(C)cc3)o2)cc1	15µM*	8%	0%	-19%	-17%	8%
CCn1ccnc1CN(C)C(=O)c1ccc(OC2CCN(CCc3ccccc3)CC2)cc1	0%	-1%	-1%	2%	·	1%
CC(C)(C)NC(=S)N/N=C/c1cccnc1	-1%	-8%	1%	12%	·	-6%
CC(C)c1ccc2[nH]c(O)c(N=NC(=O)c3ccc(CSc4nncn4C)cc3)c2c1	?	26%	4%	?	25%	18%
CC(C)(C)OC(=O)C[C@@H]1C/C=C\C[C@@H](CC(=O)N(CCO)Cc2ccccc2)C(=O)N[C@@H](c2ccccc2)COC1=O	·	·	-8%	15µM*	·	·

From PubChem BioAssay
